# Assay results from PubChem BioAssay (NCATS).
# “And” between values parts separate entries of the source, which are not always exact repeats. Equal values may be shown once. Inconclusive results are not listed. Where a call stands in place of a potency, no number is given. A number with no mark means an inactive call. The source made the active and inactive calls. Calls follow the shape of the dose curve; as a rule, active = well fitted curve in the direction sought with a large enough effect; inconclusive = small, poorly fitted or top-dose-only effect, or another doubt; inactive = no such curve, though single readings can be large; an effect the other way counts as inactive or inconclusive.
# Columns and labels:
# [1] = target: Cellular tumor antigen p53 (Homo sapiens) (UniProt P04637); assay: Primary qHTS for small molecule compounds that upregulate eGFP-tagged delta133p53alpha (in N-terminal) cells. (AID 2060322); conditions: NCI-H358 eGFP-delta133p53alpha fluorescence, 24 h; activation: stronger effect = higher value; also: nearly all actives have a fitted effect of over 75% in size; also: potency is read from the fitted curve at half-maximal effect;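 as to activation: cells pre-induced with doxycycline then dosed without doxycycline; series mostly up to about 56 µM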
# Outline: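 NCI-H358 cells pre-induced 24 h with 10 ng/ml doxycycline for eGFP-delta133p53alpha, plated dox-free and exposed 24 h at 37C to titrated compounds. Fixed, Hoechst-stained; gated GFP peak intensity by laser scanning cytometry, normalized to DMSO (0%) and 57.5 uM 5-azacytidine (100%).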
# [2] = target: Aldehyde dehydrogenase, mitochondrial (Homo sapiens) (UniProt P05091); assay: qHTS for Inhibitors of the Aldehyde Dehydrogenase Family (ALDH2) Primary screen (AID 2061308); also: nearly all actives have a fitted effect of over 55% in size
# [3] = target: Retinaldehyde dehydrogenase 3 (Homo sapiens) (UniProt P47895); assay: qHTS for Inhibitors of the Aldehyde Dehydrogenase Family (ALDH1A3) Primary screen (AID 2061315)
# Sequence of Cellular tumor antigen p53 (Homo sapiens) (P04637 whole entry, looked up): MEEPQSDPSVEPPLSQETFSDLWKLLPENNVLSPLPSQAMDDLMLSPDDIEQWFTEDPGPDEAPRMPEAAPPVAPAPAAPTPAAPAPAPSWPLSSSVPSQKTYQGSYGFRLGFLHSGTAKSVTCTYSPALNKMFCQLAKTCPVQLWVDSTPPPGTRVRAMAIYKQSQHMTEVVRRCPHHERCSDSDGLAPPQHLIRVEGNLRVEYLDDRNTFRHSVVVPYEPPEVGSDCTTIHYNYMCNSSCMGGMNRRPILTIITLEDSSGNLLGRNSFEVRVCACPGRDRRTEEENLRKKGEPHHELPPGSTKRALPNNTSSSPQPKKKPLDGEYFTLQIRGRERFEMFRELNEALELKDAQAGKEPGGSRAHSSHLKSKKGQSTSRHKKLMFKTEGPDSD
Compound,activation [1],Potency [2],Potency [3],Potency [1],"activity change, negative = inhibition [2]","activity change, negative = inhibition [3]"
CC(=O)OC1CC(O)C(C)(C)C2CC(OC(C)=O)C3(C)C(CCC4(C)C(c5ccoc5)C(=O)C5OC543)C12C (centres undefined),-13%,inactive,inactive,–,–,–
CC12Cc3cn[nH]c3C=C1CCC1C2CCC2(C)C1CCC2(C)O (centres undefined),8.33%,inactive,inactive,–,–,–
CC[C@H]1CN2CC[C@H]1C[C@@H]2[C@@H](O)c1ccnc2ccc(OC)cc12,17.9%,inactive,inactive,–,–,–
C=C[C@H]1[C@H](O[C@@H]2O[C@H](CO)[C@@H](O)[C@H](O)[C@H]2O)OC=C2C(=O)OCC[C@H]21,6.11%,inactive,inactive,–,–,–
Oc1ccc2c(c1)C13CCCC[C@H]1[C@@H](C2)N(CC1CCC1)CC3,12.3%,inactive,inactive,–,–,–
CC1=CC2/C=C(\C)CCC(O)C(O)/C=C/C(=O)C23C(=O)NC(CC(C)C)C3C1C (centres undefined),–,inactive,inactive,13.1 µM (active),–,–
C[C@@H]1C(=O)O[C@H]2[C@H](O)[C@@]34[C@@H]5OC(=O)[C@@]3(O[C@@H]3OC(=O)[C@@H](O)[C@@]34[C@H](C(C)(C)C)[C@H]5O)[C@@]12O,2.68%,inactive,inactive,–,–,–
C=C(C)[C@@H]1[C@H]2OC(=O)[C@H]1[C@]1(O)C[C@H]3O[C@]34C(=O)O[C@H]2[C@]14C,4.33%,inactive,inactive,–,–,–
CN1C(=O)c2ccccc2NC(=O)[C@]12O[C@@H]2c1ccccc1,-0.763%,inactive,inactive,–,–,–
CCC1CC2CN3CCc4c([nH]c5ccccc45)C(C(=O)OC)(C2)C13 (centres undefined),3.05%,inactive,inactive,–,–,–
C=CCN1C[C@H](C)N([C@H](c2ccc(C(=O)N(CC)CC)cc2)c2cccc(OC)c2)C[C@H]1C,-16.4% and -0.333%,–,–,–,-7.89% [at 11.2 µM],6.9% [at 11.2 µM]
C[C@H]1O[C@@H](n2cnc3c(N)ncnc32)C[C@@H]1O,15%,inactive,inactive,–,–,–
CC1=C2C(=O)C3[C@@H](CC=C4C[C@@H](O)CC[C@@]43C)[C@@H]2CC[C@]12O[C@@H]1C[C@H](C)CN[C@H]1[C@H]2C (some centres undefined),4.58%,inactive,inactive,–,–,–
CCCOC(=O)Cc1ccc(OCC(=O)N(CC)CC)c(OC)c1,4.33%,inactive,inactive,–,–,–
CCC1(O)CCC2C3CCC4=CC(=O)CCC4C3CCC21CC (centres undefined),-2.33%,inactive,inactive,–,–,–
C/C=C(\C)C(O)C(C)/C=C(C)/C=C/C/C(C)=C/Cc1nc(OC)c(OC)c(O[C@@H]2O[C@@H](C)[C@H](O)[C@@H](O)[C@H]2O)c1C (some centres undefined),-19.1%,inactive,inactive,–,–,–
CCOC(=O)NC(C)(C)Cc1ccc(Cl)cc1,-6.33%,inactive,inactive,–,–,–
C=CC/C=C\C/C=C\CCCCCCCc1cc(O)cc(O)c1,-9.92%,inactive,inactive,–,–,–
C/C=C1/CN2CC[C@]34C(=Nc5ccc(OC)cc53)C2C[C@@H]1C4(CO)C(=O)OC (some centres undefined),-9.16%,inactive,inactive,–,–,–
CN1CCN(c2nc3ccccc3nc2Cl)CC1,1%,inactive,inactive,–,–,–
CC(C)(C)NC[C@H](O)c1ccc(O)cc1Cl,-6.33%,inactive,inactive,–,–,–
Clc1ccc([C@]23CNC[C@H]2C3)cc1Cl,-21.7%,inactive,inactive,–,–,–
CCCCCn1cc(C(=O)c2cccc3ccccc23)c2ccccc21,20.5%,inactive,inactive,–,–,–
C[C@]12CC[C@H]3[C@@H](CCC4=C/C(=N/OCC(=O)O)CC[C@@]43C)[C@@H]1CC[C@@H]2O,13.7%,inactive,inactive,–,–,–
Cc1c(N2C(=O)[C@@H]3[C@H](O)CCN3C2=O)ccc(C#N)c1Cl,3.82%,inactive,inactive,–,–,–
C[N@@+]1(CC2CC2)CC[C@]23c4c5ccc(O)c4O[C@H]2C(=O)CC[C@@]3(O)[C@H]1C5,-5.67%,inactive,inactive,–,–,–
c1ccc([C@@H]2C[C@H]2NC2CCNCC2)cc1,13.8%,inactive,inactive,–,–,–
C=C(C)C(=O)O[C@H]1[C@@H]2[C@H](C)C(=O)O[C@@H]2C[C@@H](C)[C@@H]2C=CC(=O)[C@]21C,–,inactive,inactive,13.2 µM (active),–,–
